# Test results from PubChem BioAssay (EPA / NIEHS).
# Active and inactive are the calls of the source. How the source made its calls: active means hit-call score of the fitted dose curve at least 0.9, where 1 is the maximum; inactive means score below 0.9.
# Biological target: Estrogen receptor (Homo sapiens) (UniProt P03372)
# Assay: OT_ERa_GFPERaERE_0480: Odyssey Thera (OT) 8-hour HeLa Transcription Induction Assay for Estrogen Receptor (AID 2283381)
# Protocol: OT_ERa_GFPERaERE_0480 is a cell-based, single-readout assay that uses HeLa, a human cervix cell line, with measurements taken at 8 hours after chemical dosing in a 384-well plate.OT_ERa_GFPERaERE_0480 is one of one assay component(s) measured or calculated from the OT_ERa_GFPERaERE_0480 assay. It is designed to make measurements of fluorescent protein induction, a form of inducible reporter, as detected with optical microscopy: fluorescence microscopy signals by Microscopy technology.Data from the assay component OT_ERa_GFPERaERE_0480 was analyzed into 1 assay endpoint. This assay endpoint, OT_ERa_EREGFP_0480, was analyzed in the positive analysis fitting direction relative to DMSO as the negative control and baseline of activity. Using a type of inducible reporter, measures of receptor for gain-of-signal activity can be used to understand the reporter gene at the pathway-level as they relate to the gene ESR1. Furthermore, this assay endpoint can be referred to as a primary readout, because the performed assay has only produced 1 assay endpoint. To generalize the intended target to other relatable targets, this assay endpoint is annotated to the nuclear receptor intended target family, where the subfamily is steroidal.
# All assay endpoints are quantified using high content image analysis algorithms.
# Sequence of Estrogen receptor (Homo sapiens) (P03372 whole entry, looked up): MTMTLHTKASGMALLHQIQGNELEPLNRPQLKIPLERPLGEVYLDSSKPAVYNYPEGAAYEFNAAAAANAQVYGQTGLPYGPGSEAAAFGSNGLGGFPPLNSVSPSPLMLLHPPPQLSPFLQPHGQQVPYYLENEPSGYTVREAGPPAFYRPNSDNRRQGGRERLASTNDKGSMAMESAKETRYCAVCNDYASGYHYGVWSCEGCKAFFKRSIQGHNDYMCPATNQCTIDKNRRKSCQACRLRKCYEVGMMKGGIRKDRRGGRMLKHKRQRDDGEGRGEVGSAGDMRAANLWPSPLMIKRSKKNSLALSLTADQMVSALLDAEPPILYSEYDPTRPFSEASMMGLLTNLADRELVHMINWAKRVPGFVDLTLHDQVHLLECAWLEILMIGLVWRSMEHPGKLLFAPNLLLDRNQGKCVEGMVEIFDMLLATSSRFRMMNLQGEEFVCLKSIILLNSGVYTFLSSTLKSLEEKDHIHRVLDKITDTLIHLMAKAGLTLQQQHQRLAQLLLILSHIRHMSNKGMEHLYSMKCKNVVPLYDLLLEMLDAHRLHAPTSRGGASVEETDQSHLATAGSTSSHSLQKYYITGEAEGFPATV
SMILES,AC50,outcome
CC(C)COC(=O)c1ccccc1C(=O)OCC(C)C,13.7 µM (active),
Nc1ccc(N=Nc2ccccc2)cc1,,inactive
CCOc1cccc(C2(N3CCN(c4ccccc4)CC3)CCC(C)CC2)c1 (stereo unspecified),,inactive
CCCCCCCCCCCCCN1CC(C)OC(C)C1 (stereo unspecified),,inactive
Cn1cc(-c2ccccc2)c(=O)c(-c2cccc(C(F)(F)F)c2)c1,,inactive
Cc1ccc([N+](=O)[O-])cc1,,inactive
ClC1=C(Cl)C2(Cl)C3C(Cl)C=CC3C1(Cl)C2(Cl)Cl (stereo unspecified),,inactive
OCCOCCO,,inactive
ClC1=C(Cl)[C@]2(Cl)[C@H]3[C@H]([C@@H]4C=C[C@H]3C4)[C@@]1(Cl)C2(Cl)Cl,,inactive
CCC[CH2][Sn]([Cl])([CH2]CCC)[CH2]CCC,,inactive
C[N+](C)(C)CC1CO1 (stereo unspecified),,inactive
[O-][Cl+]O,,inactive
N#CC(Br)Br,,inactive
O=[N+]([O-])C(Br)(CO)CO,,inactive
CCC12COCN1COC2,,inactive
CNC(=O)Oc1cccc2c1OC(C)(C)C2,,inactive
CCCCCOC(=O)c1ccccc1C(=O)OCCCCC,13 µM (active),
OCCCBr,,inactive
COc1cc(C=O)cc2c1[C@H](COC(N)=O)[C@]1(OC(C)=O)ON2C[C@H]2[C@@H]1N2C(C)=O,,inactive
Brc1ccc(Oc2ccccc2)cc1,,inactive
CCCCCCCCn1sccc1=O,,inactive
Clc1ccc(C(c2ccc(Cl)cc2)C(Cl)Cl)cc1,12.2 µM (active),
CO[C@@H]1[C@H](OC(=O)NC(=O)CCl)CC[C@]2(CO2)[C@H]1[C@@]1(C)O[C@@H]1CC=C(C)C,,inactive
O=C(Oc1ccc(Br)cc1)N1CCN2CCC1CC2,,inactive
O=C(Nc1ccccc1)c1ccccc1I,,inactive
[Cl-].[Cl-].[Hg+2],65.9 µM (active),
